# Where “and” joins values, the source holds several entries; their conditions need not be identical. Equal values may be shown once.
# What was measured:
# Experiment in all cases: thermal shift delta Tm vs DMSO control; higher = stronger stabilization (binding)
# Settings in all cases: 12.5 µM; protein concentration 2 µM
# LOC_OS01G01410-cb001 = test system: LOC_OS01G01410-cb001
# How it was run: (§1)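 Heating from 25°C to 95°C at 0.05°C/s, fluorescence was recorded for 19.5 μl wells of 2 μM E. coli-expressed, purified rice kinase domain in 100 mM potassium phosphate pH 7.5, 150 mM NaCl, 10% glycerol and 5 × SYPRO Orange with compound in DMSO. Boltzmann fits gave melting temperatures for this differential scanning fluorimetry assay. The shift reported is the mean of three replicates against the DMSO-only protein.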
# LOC_OS01G02750-cb003 = test system: LOC_OS01G02750-cb003
# How it was run: as §1
# LOC_OS01G10900-cb004 = test system: LOC_OS01G10900-cb004
# How it was run: as §1
# LOC_OS01G13800-cb001 = test system: LOC_OS01G13800-cb001
# How it was run: as §1
# LOC_OS01G14860-cb001 = test system: LOC_OS01G14860-cb001
# How it was run: as §1
# LOC_OS01G21960-cb002 = test system: LOC_OS01G21960-cb002
# How it was run: as §1
# LOC_OS01G39600-cb002 = test system: LOC_OS01G39600-cb002
# How it was run: as §1
# LOC_OS01G48390-cb002 = test system: LOC_OS01G48390-cb002
# How it was run: as §1
# LOC_OS01G51400-cb002 = test system: LOC_OS01G51400-cb002
# How it was run: as §1
# LOC_OS01G52050-cb004 = test system: T1, LOC_OS01G52050-cb004
# T1 sequence (whole entry): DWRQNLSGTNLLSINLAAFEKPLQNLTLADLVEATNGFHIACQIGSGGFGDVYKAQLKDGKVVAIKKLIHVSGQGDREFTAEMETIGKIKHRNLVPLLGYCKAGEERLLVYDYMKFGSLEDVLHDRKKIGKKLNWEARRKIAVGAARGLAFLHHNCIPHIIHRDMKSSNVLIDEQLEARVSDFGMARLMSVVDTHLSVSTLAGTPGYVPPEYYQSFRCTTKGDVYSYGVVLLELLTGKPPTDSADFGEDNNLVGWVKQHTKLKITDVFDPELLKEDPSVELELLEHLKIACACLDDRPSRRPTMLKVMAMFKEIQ
# How it was run: as §1
# LOC_OS01G57100-cb003 = test system: LOC_OS01G57100-cb003
# How it was run: as §1
# LOC_OS01G60330-cb001 = test system: LOC_OS01G60330-cb001
# How it was run: as §1
# LOC_OS01G60700-cb002 = test system: LOC_OS01G60700-cb002
# How it was run: as §1
# LOC_OS01G63280-cb003 = test system: LOC_OS01G63280-cb003
# How it was run: as §1
# LOC_OS01G67340-cb003 = test system: LOC_OS01G67340-cb003
# How it was run: as §1
# LOC_OS01G70970-cb002 = test system: LOC_OS01G70970-cb002
# How it was run: as §1
# LOC_OS02G07810-cb001 = test system: LOC_OS02G07810-cb001
# How it was run: as §1
# LOC_OS02G08530-cb003 = test system: LOC_OS02G08530-cb003
# How it was run: as §1
# LOC_OS02G14120-cb001 = test system: LOC_OS02G14120-cb001
# How it was run: as §1
# LOC_OS02G17970-cb001 = test system: LOC_OS02G17970-cb001
# How it was run: as §1
# 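Further: purified Escherichia coli-expressed rice kinase domain construct.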
Structure (SMILES),thermal shift delta Tm (LOC_OS01G01410-cb001),thermal shift delta Tm (LOC_OS01G02750-cb003),thermal shift delta Tm (LOC_OS01G10900-cb004),thermal shift delta Tm (LOC_OS01G13800-cb001),thermal shift delta Tm (LOC_OS01G14860-cb001),thermal shift delta Tm (LOC_OS01G21960-cb002),thermal shift delta Tm (LOC_OS01G39600-cb002),thermal shift delta Tm (LOC_OS01G48390-cb002),thermal shift delta Tm (LOC_OS01G51400-cb002),thermal shift delta Tm (LOC_OS01G52050-cb004),thermal shift delta Tm (LOC_OS01G57100-cb003),thermal shift delta Tm (LOC_OS01G60330-cb001),thermal shift delta Tm (LOC_OS01G60700-cb002),thermal shift delta Tm (LOC_OS01G63280-cb003),thermal shift delta Tm (LOC_OS01G67340-cb003),thermal shift delta Tm (LOC_OS01G70970-cb002),thermal shift delta Tm (LOC_OS02G07810-cb001),thermal shift delta Tm (LOC_OS02G08530-cb003),thermal shift delta Tm (LOC_OS02G14120-cb001),thermal shift delta Tm (LOC_OS02G17970-cb001)
Cc1cc(Nc2nc(N[C@@H](C)c3ncc(F)cn3)ncc2Cl)[nH]n1,4.53 °C,2.77 °C,0.35 °C,-0.03 °C,2.85 °C,2.53 °C,4.56 °C,6.25 °C,0.55 °C,0.71 °C,1.57 °C,4.82 °C,0.28 °C,1.3 °C,-0.24 °C,2.3 °C,0.96 °C,2.02 °C,8.03 °C,0.48 °C
Cc1ccc(S(=O)(=O)/C=C/C#N)cc1,-0.23 °C,-1.35 °C,-0.53 °C,-0.18 °C,-0.19 °C,0.75 °C,-1.97 °C,2.88 °C,0.21 °C,-1.44 °C,3.66 °C,-1.26 °C,-1.01 °C,-3.09 °C,-0.5 °C,-2.73 °C,0.83 °C,1.24 °C,-1.26 °C,0.99 °C
COc1cc2c(cc1OC)[C@@H]1C(=O)c3ccc4c(c3O[C@@H]1CO2)C=CC(C)(C)O4 [Deguelin],0.07 °C,0.45 °C,0.52 °C,0.41 °C,0.23 °C,0.41 °C,-0.1 °C,0.4 °C,-0.11 °C,0.13 °C,1.25 °C,1.41 °C,0.73 °C,0.43 °C,0.31 °C,0.2 °C,0.57 °C,0.83 °C,0.97 °C,1.35 °C
CCCCCCCCCC(=O)CC(O)S(=O)(=O)O (stereo not given) [Sodium Houttuyfonate],0.56 °C,-0.18 °C,3.08 °C,0.69 °C,0.44 °C,0.8 °C,-0.35 °C,0.2 °C,0.12 °C,0.07 °C,1.15 °C,0.04 °C,0.03 °C,0.07 °C,0.28 °C,0.09 °C,0.29 °C,0.25 °C,-0.08 °C,1.73 °C
C[C@@H]1CCN(C(=O)CC#N)C[C@@H]1N(C)c1ncnc2[nH]ccc12,0.9 °C and -0.07 °C,0.59 °C and 1.29 °C,1.82 °C and 1.15 °C,-0.91 °C and -0.21 °C,0.33 °C and 0.19 °C,0.43 °C and 0.81 °C,1.17 °C and 1.71 °C,1.08 °C and 0.82 °C,0.59 °C and 0.38 °C,0.05 °C and 0.04 °C,1.55 °C and 1.07 °C,0.87 °C and 1.25 °C,0.98 °C and 1.64 °C,0.28 °C and 0.78 °C,0.15 °C and 0.3 °C,0.37 °C and 0.59 °C,0.22 °C and 0.98 °C,0.94 °C and 0.96 °C,0.97 °C and 0.47 °C,0 °C and 1.09 °C
N[C@@H]1CCCN(c2c(/C=C3\SC(=O)NC3=O)cccc2-c2ccccc2)C1,0.41 °C,0.59 °C,0.27 °C,-0.81 °C,0.66 °C,0.65 °C,0.1 °C,0.27 °C,0 °C,-0.01 °C,0.49 °C,-0.07 °C,0.8 °C,-0.31 °C,-0.25 °C,0.19 °C,0.55 °C,0.62 °C,-0.31 °C,-0.03 °C
C[C@@H](Nc1cc(F)cc(F)c1)c1cc(C(=O)N(C)C)cc2c(=O)cc(N3CCOCC3)oc12,0.11 °C,1.11 °C,0.28 °C,0.04 °C,0.22 °C,-0.4 °C,-0.77 °C,0.46 °C,0.01 °C,-0.12 °C,0.51 °C,1.18 °C,1.09 °C,0.24 °C,0.36 °C,0.08 °C,0.6 °C,0.37 °C,0.3 °C,0.78 °C
CC(C)(C)NC(=O)c1cncn1C1CCN(c2ccc(-c3nnc(C(F)(F)F)o3)cn2)CC1,0.22 °C,0.89 °C,0.11 °C,-0.25 °C,0.2 °C,0.13 °C,-0.63 °C,0.3 °C,0.06 °C,0.97 °C,-0.21 °C,0.32 °C,-0.26 °C,-0.16 °C,0.05 °C,0.37 °C,-1.16 °C,0.52 °C,0.95 °C,-0.2 °C
CN1C(=O)[C@@H](NC(=O)c2n[nH]c(Cc3ccccc3)n2)COc2ccccc21,0.8 °C,1.65 °C,0.07 °C,0.83 °C,0.52 °C,0.05 °C,0.62 °C,0.43 °C,0.45 °C,2.47 °C,0.85 °C,0.1 °C,0.2 °C,0.29 °C,0.17 °C,0.41 °C,-0.03 °C,0.55 °C,0.71 °C,0.62 °C
COc1ccc(S(=O)(=O)N(C(C)=O)c2ccccc2/C=C/c2cc[n+]([O-])cc2)cc1,-0.1 °C,0.48 °C,0.77 °C,0.64 °C,0.58 °C,0.67 °C,-0.39 °C,0.12 °C,-0.08 °C,0.02 °C,1.85 °C,0.75 °C,0.63 °C,0.55 °C,-0.3 °C,0.2 °C,1.33 °C,0.62 °C,2.16 °C,1.01 °C
OCCn1cc(-c2ccc3c(c2)CC/C3=N\O)c(-c2ccncc2)n1,0.98 °C,-2.29 °C,0.31 °C,0.39 °C,0.01 °C,0.47 °C,0.93 °C,0.73 °C,0.39 °C,-0.04 °C,0.82 °C,1.25 °C,0.99 °C,0.67 °C,-0.31 °C,0.26 °C,1.43 °C,1 °C,0.49 °C,0.48 °C
Cc1[nH]c(/C=C2\C(=O)Nc3ccc(S(=O)(=O)Cc4c(Cl)cccc4Cl)cc32)c(C)c1C(=O)N1CCC[C@@H]1CN1CCCC1,1.92 °C,1.5 °C,0.36 °C,0.4 °C,0.57 °C,0.17 °C,3.39 °C,0.38 °C,-0.1 °C,0.18 °C,1.04 °C,1.52 °C,0.53 °C,0.78 °C,0.73 °C,0.57 °C,0.8 °C,3.7 °C,7.86 °C,0.39 °C

# Source: the supplement of paper PMC9694430
